LANA-H2B inh = blocks KSHV LANA binding to histone H2A/H2B; Q9QR71; cell-free LANA-H2A/H2B peptide, fluorescence polarization; inhibition, % (concentration not given with the values); 0.6% of 320,000 active; in the data active means inhibition mostly above about 10%, no sharp cut-off; inactive means mostly below about 6.7%
Target sequence (Q9QR71 whole entry, looked up): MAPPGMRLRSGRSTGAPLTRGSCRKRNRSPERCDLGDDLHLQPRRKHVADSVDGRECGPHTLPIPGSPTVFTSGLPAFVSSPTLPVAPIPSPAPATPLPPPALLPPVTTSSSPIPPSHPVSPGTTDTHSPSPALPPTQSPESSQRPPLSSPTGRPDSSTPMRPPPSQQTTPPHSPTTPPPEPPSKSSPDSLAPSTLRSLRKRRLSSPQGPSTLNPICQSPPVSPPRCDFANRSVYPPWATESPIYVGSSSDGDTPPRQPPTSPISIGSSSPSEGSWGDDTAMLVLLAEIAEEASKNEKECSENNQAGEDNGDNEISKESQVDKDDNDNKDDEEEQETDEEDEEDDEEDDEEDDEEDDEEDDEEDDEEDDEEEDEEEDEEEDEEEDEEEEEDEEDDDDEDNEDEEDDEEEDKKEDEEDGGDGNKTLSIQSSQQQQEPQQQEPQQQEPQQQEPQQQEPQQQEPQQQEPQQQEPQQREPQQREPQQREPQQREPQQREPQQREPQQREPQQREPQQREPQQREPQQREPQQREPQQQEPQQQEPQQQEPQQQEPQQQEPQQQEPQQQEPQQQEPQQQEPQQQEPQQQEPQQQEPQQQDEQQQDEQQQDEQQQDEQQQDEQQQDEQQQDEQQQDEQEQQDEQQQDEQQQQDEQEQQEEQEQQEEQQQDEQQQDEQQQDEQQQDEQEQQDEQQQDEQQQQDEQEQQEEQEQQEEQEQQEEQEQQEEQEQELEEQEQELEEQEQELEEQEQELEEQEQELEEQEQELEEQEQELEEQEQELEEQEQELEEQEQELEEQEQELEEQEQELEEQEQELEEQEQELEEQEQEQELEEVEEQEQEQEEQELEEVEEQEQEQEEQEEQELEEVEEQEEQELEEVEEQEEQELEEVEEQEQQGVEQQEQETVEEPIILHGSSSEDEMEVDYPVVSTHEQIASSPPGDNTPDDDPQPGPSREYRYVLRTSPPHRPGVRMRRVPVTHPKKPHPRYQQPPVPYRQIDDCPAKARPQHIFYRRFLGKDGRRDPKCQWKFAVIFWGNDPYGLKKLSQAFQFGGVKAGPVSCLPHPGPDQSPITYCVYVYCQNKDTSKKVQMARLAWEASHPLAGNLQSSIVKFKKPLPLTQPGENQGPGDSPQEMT
SUMO Mot1 rescue = inhibitors of SUMOylation pathway: yeast Mot1-301 growth rescue; S. cerevisiae Mot1-301 growth rescue, ATP luminescence, 38.5C; percent above DMSO median, 100 means doubled; growth rescue, % at 18.8 µM; 1% of 320,000 active; AID 2716;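 active means every valid replicate shows activation above 250% relative to neutral control wells; inactive means the rest, any valid replicate at or below 250%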;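 further: OY570 slx delta 5 strain wells were the positive control but not used for scaling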
IDE act = boosts human insulin-degrading enzyme activity in HEK cells; P14735; FAbeta-B cleavage, fluorescence polarization; 0% vehicle, 100% cell-free pure enzyme wells; activation, % at 5.96 µM; 0.073% of 340,000 active;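 active means activation above the mean of all tested compounds plus 3 SD, set per screening campaign, cut at about 17% in these data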
HDAC3 inhib = human HDAC3 inhibition; 0.15% of 320,000 active; AID 2718; recombinant HDAC3, fluorogenic peptide/trypsin coupled, fluorescence; inhibition, % at 8.3 µM; in the data active means inhibition above about 26%, passing the limit was not always enough
IDE inh = inhibitors of human insulin-degrading enzyme in cells; AID 434962; inhibition, % at 5.59 µM; HEK cells, FAbetaB cleavage, fluorescence polarization; 0.41% of 320,000 active; P14735;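 active means percent inhibition above the average of all tested compounds plus 3 SD, set per screening campaign, cut at about 16% in these data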;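 further: IDE supplied by intact live HEK cells; FP after avidin binding of uncleaved biotin substrate so inhibition keeps polarization high; 0% = DMSO wells and 100% = 60 µM reference IDE inhibitor Ii1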
Mot1 SUMO dose = yeast SUMO pathway inhibition in dose response. 2,300 tested, under 10 active. shares compounds with SUMO Mot1 rescue. S. cerevisiae Mot1-301 galactose growth, ATP luminescence, 24 h; -100 = growth of slx-deleted rescue strain. growth activity, percent, % at 42 µM;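 active means Signal drops as the depositor expects, and the fitted half-maximal dose is no more than ten times the top valid tested dose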;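 further: more negative values mean stronger growth rescue toward the control strain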
Starred values were filed as active, the others as inactive; / = not tested or not shown; + = active, no number. The list is not random: actives were taken first. Their share in the collection is about 2.1%.

SMILES	LANA-H2B inh	SUMO Mot1 rescue	IDE act	HDAC3 inhib	IDE inh	Mot1 SUMO dose
CCCSc1nnc(NC(=O)CSc2sc3c(O)cc(=O)[nH]c3c2C#N)s1	3	754*	-1	5	1	0
Cn1ncc(Br)c1C(=O)NC1CCCCCC1	-1	-11	3	-1	/	/
CC(=O)NC1CCCN(O)C(=O)/C=C(\C)CCOC(=O)C(NC(C)=O)CCCN(O)C(=O)/C=C(\C)CCOC(=O)C(NC(C)=O)CCCN(O)C(=O)/C=C(\C)CCOC1=O (stereo not given)	-7	559*	/	10	-11	0
CCOC(=O)c1sc(N/N=C/c2ccc(N(C)C)cc2)nc1C	1	+	3	-11	-1	0
CCC1SC2=NC(C)=C(C(=O)OCCOC)C(c3ccc(C(=O)OC)cc3)N2C1=O (stereo not given)	1	832*	1	10	0	-1
COc1ccccc1/C=C/C(=O)c1c2c(c(C)[nH]c1=O)CCCC2	-8	-13	0	9	-1	0
CCc1cccc(C)c1NC(=O)C1CCCN(S(C)(=O)=O)C1 (stereo not given)	4	13	0	-10	5	/
CCCC(=O)Nc1ccc(Sc2ccc([N+](=O)[O-])cc2)cc1	2	374*	-4	2	7	0
O=C(NCc1ccccc1)C1COc2ccccc2O1 (stereo not given)	2	-12	2	3	4	/
CC(=O)C(C(c1ccccc1)c1c[nH]c2ccccc12)[N+](=O)[O-] (stereo not given)	2	402*	-2	0	-11	-1
COc1cccc(NC(=O)CN(C)S(=O)(=O)c2ccc3c(c2)n(C)c(=O)c(=O)n3C)c1	-6	2	7	12	-1	/
CCOC(=O)/C=C1/SCC(=O)N1CC(=O)NC12CC3CC(CC(C3)C1)C2	/	/	-1	/	/	/
CC(=O)c1ccc(S(=O)(=O)Oc2ccc(C(=O)O)cc2Cl)cc1	15	13	4	-2	-4	/
COc1ccc(C(=O)COC(=O)c2c(-c3ccccc3)noc2C)c(OC)c1	0	-24	-7	-4	4	/
Cc1ccc(C(=O)CC2(O)C(=O)Nc3ccccc32)s1 (stereo not given)	1	-23	1	2	1	/
CC(=O)Nc1ccc(S(=O)(=O)Nc2ccc(S(=O)(=O)Nc3ncccn3)cc2)cc1	-1	+	6	1	-5	0
O=C(/C=C/N1CCOCC1)c1coc2ccccc12	0	425*	7	11	7	-1
Cc1cc(=O)[nH]c(SCc2nnc(-c3ccccc3)o2)n1	1	9	0	3	2	/
C[C@H]1O[C@H]1P(=O)(O)O	33*	975*	7	/	2	1
O=C(CSc1nnc(NC(=O)CN2CCOCC2)s1)Nc1ccccc1	0	+	3	-13	-1	0
COc1ccc(C(=O)n2cnc3ccccc32)cc1Br	-4	-4	1	9	-2	/
Cc1cnc(C(=O)OCC(=O)Nc2ccc(C)c(S(=O)(=O)N(C)C)c2)cn1	5	669*	7	1	-3	1
CCOC(=O)C1(CCOc2ccccc2)CCN(Cc2cc(OC)ccc2OC)CC1	-2	-15	5	3	-1	/
Cc1nnc(N=c2ssnc2Cl)o1	-6	606*	-10	-3	15	-1
O=C(Cc1ccc(Cl)cc1Cl)Nc1ccncc1Cl	0	41	7	5	4	/
CCCCn1c(/C=N/Nc2nc3ccccc3[nH]2)nc2ccccc21	-7	418*	-4	12	4	0
CC(C)Oc1ccc(CCC(=O)NNC(=O)c2ccccc2C(=O)O)cc1	-5	460*	5	-3	-3	0
CCOC(=O)C1CCCN(C(=O)/C=C/c2ccc(Cl)cc2)C1 (stereo not given)	-7	420*	-1	/	4	-1
O=C(COc1cccc(C(F)(F)F)c1)Nc1ccc(S(=O)(=O)N2CCCCC2)cc1	1	14	2	18	0	/
COc1cc(/C=N/NC2=NS(=O)(=O)c3ccccc32)cc(OC)c1OC	0	630*	5	25	-2	0
